Test results taken from PubChem BioAssay AID463173 (ICCB-Longwood Screening Facility, Harvard Medical School, 2010).
Screen size: about 52,000 compounds; about 4,300 (8.3%) were called active. No stated cut-off is given here; in the data, active means survival mostly below about 52% (no sharp cut-off); inactive means mostly above about 56%. The list comes from a sample in which actives are over-represented; it also holds similar structures and randomly drawn compounds.

Test system: DeltatarO mutant
Test: growth inhibition of S. aureus wild type versus tarO mutant, primary screen, teichoic acid synthesis inhibitors, RN4220, OD600 (AID 463173)
Settings: OD600, 18 h, active compounds read low, screened at 18.75 µg/mL (by protocol)

Row | Structure (SMILES) | survival
1 | Cc1ccc(N2CCN(C(=O)Cn3ncc4c([nH]c5ccc(C)cc54)c3=O)CC2)c(C)c1 | 94% (inactive)
2 | N#Cc1cn(-c2ccccc2)nc1-c1cccnc1 | 73% (inactive)
3 | CCOC(=O)c1c(C)oc2ncnc(N3CCN(c4ccccc4)CC3)c12 | 89% (inactive)
4 | O=c1n(Cc2ccc(Cl)cc2)c2ccccc2c2nc(-c3ccccc3)nn12 | 95% (inactive)
5 | CSc1ccc(CCNC(=O)c2csc3c2CCCCC3)cc1 | 63% (inactive)
6 | CCCC(=O)N(c1ccc2oc3c(c2c1)CCCC3)S(=O)(=O)c1cc(C)ccc1C | 35% (active)
7 | COc1ccc(-c2nc3sc(CCNC(=O)c4cc(Cl)ccc4OC)c(C)n3n2)cc1 | 73% (inactive)
8 | Cc1nn(C(=O)c2ccc(Br)cc2)c(C)c1Sc1ccccc1 | 2% (active)
9 | COc1ccc(N(C(=O)/C=C\C(=O)Nc2ccc(Cl)cc2)C(C(=O)NCc2ccco2)c2ccc(C)cc2)cc1 (centres undefined) | 115% (inactive)
10 | Cc1ccc(NC(=O)C2CC(=O)N(c3ccc(OC(C)C)cc3)C2)cc1 (centres undefined) | 82% (inactive)
11 | Cc1ccc2cccc(NC(=O)c3ccc(-c4ccc(Br)cc4)o3)c2n1 | 59% (active)
12 | Cc1ccc(C(=O)C2=C(O)C(=O)N(CCc3ccccc3)C2c2ccncc2)o1 (centres undefined) | 103% (inactive)
13 | Cc1ccccc1C(=O)Nc1ccc(OCc2cc(=O)n3cccc(C)c3n2)cc1 | 88% (inactive)
14 | COc1ccc(NC(=O)c2c(NC(=O)COc3ccccc3)sc3c2CCCCC3)cc1 | 72% (inactive)
15 | CCOc1ccc(NC(=O)c2oc3ccccc3c2NC(=O)c2ccc(OC)cc2OC)cc1 | 51% (inactive)
16 | Cc1ccccc1Cn1c(=O)n(CCc2ccccc2)c(=O)c2c(C)c(C)sc21 | -6% (active)
17 | COc1ccc(NC(=O)Cn2c(=O)n(-c3ccccc3)c(=O)c3c4c(sc32)CCCC4)cc1 | 98% (inactive)
18 | COc1cc(OC)c(NC(=O)CSC2=Nc3ccccc3N=C(c3ccc(F)cc3)C2)cc1Cl | 65% (inactive)
19 | Cc1cc(C(=O)Nc2cccc(C(F)(F)F)c2)c2c(C)nn(-c3cccc(F)c3)c2n1 | 17% (active)
20 | CCCCNC(=O)c1ccc2c(=O)n(-c3ccccc3)c(=O)[nH]c2c1 | 80% (inactive)
21 | Cc1cc(C)c2c(-n3cccc3)c(C(=O)NCC(C)c3ccccc3)sc2n1 (centres undefined) | 86% (inactive)
22 | CCc1ccccc1NC(=O)C1(S(=O)(=O)c2ccc(Cl)cc2)CC1 | 90% (active)
23 | CSc1ccc(CCNC(=O)CCc2c(C)nc3c(c(C)nn3-c3ccc(C)c(C)c3)c2C)cc1 | 91% (inactive)
24 | CCOc1ccccc1Nc1cc(-c2ccccc2)nc(C)n1 | 60% (inactive)

Row | Structure (SMILES) | survival
25 | COc1ccc(CC(=O)NCc2ccc3c(c2)CCN3C(C)=O)cc1 | 96% (inactive)
26 | O=C(C1CCC(CNS(=O)(=O)c2cccs2)CC1)N1CCN(c2ccc(Cl)cc2)CC1 (centres undefined) | 60% (inactive)
27 | Cc1ccc(-c2cc(-c3coc4ccc(Cl)cc4c3=O)c3c(n2)-c2ccccc2OC3)cc1 | 77% (inactive)
28 | COc1cccc(C(=O)Nc2ccc(C(=O)OCc3cc(=O)n4nc(C5CC5)sc4n3)cc2)c1 | 79% (inactive)
29 | CCCN(CCC)C(=O)Cn1c(=O)n(-c2cccc(C)c2)c(=O)c2c1c1cc(OC)ccc1n2C | 64% (inactive)
30 | CCOC(=O)c1cnc2c(ccc3ccccc32)c1Nc1ccc(OCC)cc1 | 5% (active)
31 | COc1ccccc1NC(=O)N(Cc1cc2c(C)ccc(C)c2[nH]c1=O)CC1CCCO1 (centres undefined) | 94% (inactive)
32 | Cc1scc(CN2CCN(c3ccc(F)cc3)CC2)c1C | 64% (inactive)
33 | Cc1nc(S(=O)(=O)N2CCN(c3ccccc3F)CC2)cn1C | 117% (inactive)
34 | Cc1cccc(NC(=O)C(=O)NCCc2csc(-c3ccc(F)cc3)n2)c1C | 83% (inactive)
35 | Cc1cc2[nH]c(=O)c(=O)[nH]c2cc1S(=O)(=O)N1CCN(c2cccc(C(F)(F)F)c2)CC1 | 78% (inactive)
36 | CCC(=O)Oc1c(Sc2ccc(Cl)cc2)c(C)nn1C(C)(C)C | 78% (inactive)
37 | COc1nc(-c2ccccc2)ccc1-c1noc(C(C)C)n1 | 91% (inactive)
38 | CC(C(=O)Nc1ccccc1)n1nnc2sc3c(c2c1=O)CCCC3 (centres undefined) | 61% (inactive)
39 | Cc1ccc2ncc(S(=O)(=O)c3ccccc3)c(N3CCCCC3C)c2c1 (centres undefined) | 7% (active)
40 | COc1cccc2cc(-c3cn4c(n3)sc3cc(F)ccc34)c(=O)oc12 | 60% (inactive)
41 | CC(=O)c1ccc(NC(=O)c2nc(-c3ccccc3)n(-c3ccccc3)n2)cc1 | 87% (inactive)
42 | Cc1ccc(-n2nc(C(=O)NCc3ccc(F)cc3Cl)c3c4ccccc4n(C)c3c2=O)cc1 | 131% (inactive)
43 | Cc1ccc2c(c1)c1c(c(=O)n(-c3ccccc3C)c(=O)n1Cc1ccccc1F)n2C | 73% (inactive)
44 | CCCN1CCN(CCCNC(=O)c2cc3c(s2)-c2ccccc2OC3)CC1 | 85% (inactive)
45 | CCC(C)NC(=O)Cn1c(=O)n(Cc2ccc(C(=O)NCc3ccccc3OC)cc2)c(=O)c2ccccc21 (centres undefined) | 84% (inactive)
46 | O=C1c2[nH]nc(-c3ccccc3O)c2C(c2ccccc2F)N1Cc1ccncc1 (centres undefined) | 94% (inactive)
47 | O=C(Cn1c(=O)nc(-c2ccccc2)c2cc(Cl)ccc21)N1CCN(c2ccc(F)cc2)CC1 | 99% (inactive)
48 | COc1ccc2[nH]c(=O)c(CN(Cc3cccs3)S(=O)(=O)c3cccc4nsnc34)cc2c1 | 113% (inactive)

Row | Structure (SMILES) | survival
49 | Cc1ccc2c(c1)-c1onc(C(=O)N3CCN(c4cc(Cl)ccc4C)CC3)c1CO2 | 57% (active)
50 | CCOc1ccccc1CNC(=O)C1CCN(S(=O)(=O)c2ccc3[nH]c(=O)ccc3c2)CC1 | 25% (active)
51 | COc1ccccc1Cn1ccn(CC(=O)Nc2c(C)cc(C)cc2C)c(=O)c1=O | 41% (active)
52 | Cc1cc(Br)ccc1NC(=O)c1coc(=O)c2ccccc12 | 90% (inactive)
53 | CC(=O)Nc1ccc2nc3c(=O)[nH]c(=O)[nH]c3nc2c1 | 72% (inactive)
54 | CCc1ccc(CNC(=O)C2CCN(C(=O)c3ccc(-n4c(C)cc5ccccc54)s3)CC2)cc1 | 70% (inactive)
55 | CCC(=O)c1cc2c(cc1NC(=O)c1cccc(Cl)c1)OCCO2 | 105% (inactive)
56 | COCCCNC(=O)c1ccc(CSc2nc3cccnc3n2Cc2ccc(OC)cc2)cc1 | 107% (inactive)
57 | O=C(NC1CC(=O)N(c2ccc(Cl)cc2)C1)c1ccc2c(c1)OCO2 (centres undefined) | 78% (inactive)
58 | CCOC(=O)c1c(NC(=O)c2cc(-c3cccc(OC)c3)on2)sc2c1CCCC2 | 46% (active)
59 | COc1ccc(OCc2ccc(-c3nc(C#N)c(N4CCN(c5cccc(Cl)c5)CC4)o3)o2)cc1 | 75% (inactive)
60 | COc1ccccc1Nc1nc(C)nc(N)c1S(=O)(=O)c1ccccc1 | 84% (inactive)
61 | CCOC(=O)c1c(C)oc2ccc(N(C(C)=O)S(=O)(=O)c3c(C)cc(C)cc3C)cc12 | 168% (inactive)
62 | CCCCCn1c(=O)[nH]c2cc(C(=O)N3CCN(c4cccc(Cl)c4)CC3)ccc2c1=O | 71% (inactive)
63 | CCC(=O)Nc1ccc(-c2nnc3c4ccccc4c(C)nn23)cc1 | 90% (inactive)
64 | CC(C)(C)c1ccc(C(=O)N2CCC(c3nc4ccccc4o3)CC2)cc1 | 86% (inactive)
65 | O=C(CCC1N=C2c3ccccc3N=C(SCc3ccc(F)cc3)N2C1=O)N1CCN(c2ccccc2)CC1 (centres undefined) | 57% (inactive)
66 | COc1ccc(-n2cc(C(=O)NCc3ccccc3)c3ccccc3c2=O)cc1 | 61% (inactive)
67 | COc1ccc(-c2cc(C(F)(F)F)nc(SCC(=O)NCc3ccc(Cl)cc3)n2)cc1 | 62% (inactive)
68 | COc1ccc(OCc2nc3c4c(-c5ccc(OC)cc5)c(-c5ccc(OC)cc5)oc4ncn3n2)cc1 | 70% (inactive)
69 | CCN1CCc2c(sc(-n3cccc3)c2C(C)NC(=O)Nc2ccc(Br)cc2)C1 (centres undefined) | 102% (inactive)
70 | Fc1cccc(Cl)c1CNc1n[nH]c(-c2ccco2)n1 | 76% (inactive)
71 | Cc1ccc(N2CC(NC(=O)c3cccc(Cl)c3)CC2=O)cc1C (centres undefined) | 75% (inactive)
72 | Cc1ccc2oc(-c3cc(NC(=O)/C=C/c4ccco4)ccc3Cl)nc2c1 | 40% (active)

Row | Structure (SMILES) | survival
73 | Cc1ccc(-c2nnc(NC3CCCC3)s2)cc1 | 76% (inactive)
74 | O=C(NCC1CCCO1)Nc1c[nH]c2c(Cl)cccc2c1=O (centres undefined) | 97% (inactive)
75 | COc1cccc(C(=O)Nc2ccccc2-c2nc3ccccc3s2)c1 | 33% (active)
76 | CS(=O)(=O)N(Cc1ccccc1)c1ccc(C(=O)Nc2cccc(Cl)c2)cc1 | 36% (active)
77 | Cc1ccc2c(=O)c(C(=O)c3ccc(F)cc3)cn(CC(=O)Nc3ccc4c(c3)OCCO4)c2n1 | 77% (inactive)
78 | CCN(C1CCCCC1)S(=O)(=O)c1cccc(S(=O)(=O)N2CCCC2)c1 | 70% (inactive)
79 | CC(C(=O)Nc1cccc(C#N)c1)n1nc(-c2ccccc2)c2c(c1=O)CCCC2 (centres undefined) | 20% (active)
80 | COc1ccc(C(=O)COC(=O)c2cc(-c3ccccc3)nc3c(C)cccc23)cc1 | 64% (inactive)
81 | CC(=O)Nc1nonc1-c1nnc(SCc2ccc(C)cc2)n1C | 48% (inactive)
82 | CCOC(=O)c1c(Nc2cc(C)cc(C)c2)nnc(-c2ccccc2)c1-c1ccccc1 | 32% (active)
83 | CCCn1c(N2CCN(C(=O)Nc3ccc(OC)cc3)CC2)nc2ccccc21 | 104% (inactive)
84 | Cc1ccc(S(=O)(=O)c2nnn3c2nc(NC2CCCCC2)c2sccc23)cc1 | 109% (inactive)
85 | Cc1ccc(OCCn2c(COc3ccc(Cl)cc3)nc3ccccc32)cc1 | 65% (inactive)
86 | COC(=O)c1cc2sc(C)cc2n1Cc1ccc(F)cc1Cl | 76% (inactive)
87 | O=C(Cn1c(-c2cccs2)cc2cc(F)ccc21)NCCCN1CCN(c2ccccc2F)CC1 | 67% (inactive)
88 | O=C(Nc1ccccc1C(=O)OCc1cc(=O)n2c3c(sc2n1)CCCC3)c1ccc(F)cc1 | 106% (inactive)
89 | O=C1C(=O)N(C2CCN(C(=O)c3ccccc3Cl)CC2)CCN1Cc1ccc(F)cc1 | 67% (inactive)
90 | O=C(Cc1cccc([N+](=O)[O-])c1)NCc1nc2cccnc2n1Cc1ccc(F)cc1 | 118% (inactive)
91 | COc1ccc(C2=NC(C)(C)N(CC(=O)Nc3ccc(F)c(F)c3)C2=O)cc1 | 92% (inactive)
92 | O=C(Nc1ccccc1)N(Cc1c[nH]c2ccccc12)C1CCCCCC1 | 52% (inactive)
93 | COc1ccc(-n2c(-c3ccc(Cl)cc3)cc3c2CC(C)(C)CC3=O)c(OC)c1 | 4% (active)
94 | Cc1c(Cl)cccc1NC(=O)c1ccc2c(c1)nnn2C1CCCC1 | 108% (inactive)
